Drawing on PubChem BioAssay (Tox21), this text covers Potency for 40 molecules.

Structures are written as SMILES. Results filed as inconclusive are left out. Where a call stands in place of a potency, no number is given. The source made the active and inactive calls. Calls come from the whole dose curve; as a rule, active = well fitted cell-killing curve with a large enough effect in the repeat runs; inconclusive = weak or mixed curves, or effect the other way; inactive = flat fitted curve, though single readings scatter.
Potency is the fitted concentration of half-maximal effect.

The assay is described as follows: qHTS RealTime-Glo MT Cell Viability Assay in HEK293 cells - 24 hour (AID 1224886). Note: nearly all actives have a fitted effect of over 50% in size. The note with it: RealTime-Glo luminescence; series mostly up to 76.8 µM. An excerpt:
National Center for Advancing Translational Sciences [NCATS]
NIH Chemical Genomics Center [NCGC]
U.S. Environmental Protection Agency [EPA]
National Institutes of Environmental Health Sciences [NIEHS]
National Toxicology Program [NTP]
U.S. Food and Drug Administration [FDA]
Measure of cell viability is critical in the cell-base assay. Analysis of cell viability is necessary for the characterization of cell responses to cytotoxic drugs and environmental stress. A RealTime-Glo MT Cell Viability Assay to monitor cell viability in real time of continues cell culture during 40 hours of compound treatment was used to screen Tox21 10K library compounds in Hek293 cells. The RealTime-Glo MT Cell Viability Assay is a nonlytic, homogeneous, bioluminescent method to measure cell viability in real time using a simple, plate-based method. The assay involves adding NanoLuc luciferase and a cell-permeant prosubstrate to cells in culture. Viable cells reduce the proprietary prosubstrate to generate a substrate for NanoLuc luciferase. This substrate diffuses from cells into the surrounding culture medium, where it is rapidly used by the NanoLuc Enzyme to produce a luminescent signal. The signal correlates with the number of viable cells, making the assay well suited for cytotoxicity studies.
Tox21 Assay Protocol Summary:
The mixture of Hek293 cell suspension and reagents were dispensed at 600cells/6 ul/well in 1536-well tissue culture treated black solid bottom plates using a Multidrop dispenser. After the assay plates were incubated at a 37 C/5% CO2 incubator for 5 hours, 23 nL of compounds dissolved in DMSO, positive and negative controls was transferred to the assay plate by a pintool work station. The plates were incubated at 37 C for 40 hours. The luminescence intensity were measured at 0h, 8h, 16h, 24h, 32h and 40h time points using ViewLux plate reader during compound treatment.
(In qHTS, concentration-response curves come from the screen itself.)
Turning to `c1ccc(N2CCNCC2)cc1`, the Potency result is “inactive”.
Consider `CCCCOC(=O)c1ccccc1N`, for which the Potency result was “inactive”.
Regarding `C[N+](=O)[O-]`, the Potency result is “inactive”.
Regarding `OC(c1ccccc1)(c1ccccc1)C1CCNCC1`, the Potency entry is “inactive”.
Then `CN1C[C@@H](NS(=O)(=O)N(C)C)C[C@@H]2c3cccc4c3c(cn4C)C[C@H]21`, with “inactive”.
Then `Cc1cc(C)c(C(=O)P(=O)(C(=O)c2c(C)cc(C)cc2C)c2ccccc2)c(C)c1`, with “inactive”; and `C[C@H]1CCC[C@H](O)CCCCCc2cc(O)cc(O)c2C(=O)O1`, with 34.9 µM (active).
Consider `CCS(=O)(=O)CCSP(=O)(OC)OC`, for which the Potency entry is “inactive”.
Consider `O=NN1CCN(N=O)CC1`, for which the Potency entry is “inactive”.
Then `COc1ccc(C(=O)N2CCCC2=O)cc1`, with “inactive”; and `Oc1c(Cl)cccc1Cl`, with “inactive”.
Then `CC(=O)Nc1cc([As](=O)(O)O)ccc1O`, with “inactive”.
Turning to `Fc1ccc(C2(Cn3cncn3)OC2c2ccccc2Cl)cc1` (stereo not given), the Potency was 43.6 µM (active).
As for `O=[N+]([O-])c1cc(Cl)c(Cl)c(Cl)c1`, the Potency entry is “inactive”.
To `COc1cc2c(cc1OC)[C@@]13CCN4CC5=CCO[C@H]6CC(=O)N2[C@H]1[C@H]6[C@H]5C[C@H]43` belongs “inactive”.
Then `CC(C)(C)OC(=O)c1ncn2c1[C@@H]1CCCN1C(=O)c1c(Br)cccc1-2`, with “inactive”; and `COc1cc(OC)nc(Sc2cccc(Cl)c2C(=O)O)n1`, with “inactive”.
Then `COP(=S)(OC)Oc1ccc(S(N)(=O)=O)cc1`, with “inactive”; and `CC(C)CP(=S)(S)CC(C)C`, with “inactive”; and `N#CCBr`, with “inactive”.
Consider `CCCCOC(=O)c1ccccc1C(=O)O`, for which the Potency entry is “inactive”.
For the molecule `Nc1ccccc1Cl`, the Potency result is “inactive”.
To `CCc1cc2c(s1)-n1c(C)nnc1CN=C2c1ccccc1Cl` belongs “inactive”; to `CN(C)CCc1ccc(O)cc1`, “inactive”; to `CNC(=O)Oc1c(C(C)(C)C)cc(C)cc1C(C)(C)C`, “inactive”.
Consider `COC(=O)c1ccccc1S(=O)(=O)NC(=O)Nc1nc(C)cc(C)n1`, for which the Potency result is “inactive”.
As for `ClCCOCOCCCl`, the Potency entry was “inactive”.
Regarding `COC(=O)C(C)Oc1ccc(Oc2ccc(Cl)cc2Cl)cc1` (stereo not given), the Potency entry was “inactive”.
For the molecule `CN1CCN(C(=O)O[C@H]2c3nccnc3C(=O)N2c2ccc(Cl)cn2)CC1`, the Potency result is “inactive”.
On to `C=C(C)CN(CC)c1c([N+](=O)[O-])cc(C(F)(F)F)cc1[N+](=O)[O-]`, for which the Potency result is “inactive”.
To `O=C(Nc1ccccc1)N(Cc1ccc(Cl)cc1)C1CCCC1` belongs 21.9 µM (active); to `CCOC(=O)C(c1c(O)c2ccccc2oc1=O)c1c(O)c2ccccc2oc1=O`, “inactive”; to `CC(C(=O)c1ccccc1)N(C)C` (stereo not given), “inactive”.
To `O=C(O)c1cccc(Cl)c1` belongs “inactive”; to `COc1cccc(C(=O)NN(C(=O)c2cc(C)cc(C)c2)C(C)(C)C)c1C`, “inactive”.
Regarding `O=C(Nc1ccccc1)c1ccccc1I`, the Potency entry was “inactive”.
As to `COc1cc(C[C@@H](C)N)c(OC)cc1C`, the Potency entry is “inactive”.
Then `BrCCCCCCBr`, with “inactive”; and `COC(C)(C)C`, with “inactive”; and `CCC(Cl)[N+](=O)[O-]` (stereo not given), with “inactive”.
